In ChEMBL document CHEMBL3988442, “University of Dundee, Small-Polar-MMV Screening Library” (2021):
For some assays here: Results with a measured potency or affinity are listed apart.

Columns and labels:
Parameters in all cases: scale not given: direction of the effect not stated beside the values
[1] = molecular target: Protein translocase subunit SecA (Escherichia coli (strain K12)) (UniProt P10408); experiment: Assay to Identify E. coli SecA ATPase Inhibitors; format: functional; settings: 30 µM
[2] = molecular target: T1, Ubiquitin-activating enzyme e1, putative (Leishmania donovani (strain BPK282A1)) (UniProt E9BSI1); experiment: Leishmania donovani Ubiquitin Activating Enzyme (LdE1); format: functional; settings: 30 µM
T1 sequence (whole entry): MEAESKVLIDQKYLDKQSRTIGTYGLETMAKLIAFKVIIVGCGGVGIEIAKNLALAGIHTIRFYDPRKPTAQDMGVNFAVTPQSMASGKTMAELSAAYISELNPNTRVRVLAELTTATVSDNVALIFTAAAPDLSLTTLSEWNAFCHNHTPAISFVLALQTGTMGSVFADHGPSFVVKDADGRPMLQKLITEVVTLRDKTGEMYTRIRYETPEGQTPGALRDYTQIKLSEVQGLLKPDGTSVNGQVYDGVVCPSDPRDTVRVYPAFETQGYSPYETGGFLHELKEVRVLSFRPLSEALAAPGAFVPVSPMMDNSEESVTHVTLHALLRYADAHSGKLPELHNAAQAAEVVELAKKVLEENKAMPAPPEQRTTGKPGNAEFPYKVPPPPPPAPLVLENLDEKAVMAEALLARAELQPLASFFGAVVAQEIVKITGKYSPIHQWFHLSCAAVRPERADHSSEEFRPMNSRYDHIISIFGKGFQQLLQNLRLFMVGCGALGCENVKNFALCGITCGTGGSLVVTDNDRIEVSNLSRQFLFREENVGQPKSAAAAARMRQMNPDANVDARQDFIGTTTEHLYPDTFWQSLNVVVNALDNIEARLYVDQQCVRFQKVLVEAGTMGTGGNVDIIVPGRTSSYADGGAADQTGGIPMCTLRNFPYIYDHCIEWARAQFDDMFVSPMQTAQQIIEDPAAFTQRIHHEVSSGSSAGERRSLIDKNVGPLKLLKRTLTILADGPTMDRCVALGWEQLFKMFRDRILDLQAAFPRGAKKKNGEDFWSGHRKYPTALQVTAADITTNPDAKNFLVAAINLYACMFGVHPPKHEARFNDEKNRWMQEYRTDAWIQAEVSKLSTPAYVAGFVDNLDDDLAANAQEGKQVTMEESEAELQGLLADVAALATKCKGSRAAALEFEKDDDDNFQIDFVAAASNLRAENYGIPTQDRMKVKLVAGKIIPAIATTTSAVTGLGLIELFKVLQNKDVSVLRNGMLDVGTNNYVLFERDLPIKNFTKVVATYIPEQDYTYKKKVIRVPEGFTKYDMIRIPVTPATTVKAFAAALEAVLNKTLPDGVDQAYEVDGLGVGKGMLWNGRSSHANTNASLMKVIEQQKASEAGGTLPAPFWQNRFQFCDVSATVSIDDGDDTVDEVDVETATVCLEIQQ

[3] = molecular target: AMP-activated protein kinase, AMPK (Homo sapiens) (UniProt P54646+O43741+P54619+Q9UGJ0+Q9Y478+Q13131+Q9UGI9); experiment: AMP-dependent Kinase enzyme assay. An in vitro enzyme assay that detects ADP turnover that is directly proportional to AMPK activity. This uses naive AMPK that is activated during the assay with MK-8722; format: functional; settings: 30 µM
[4] = molecular target: Sialic acid-binding Ig-like lectin 9 (Homo sapiens) (UniProt Q9Y336); experiment: Hs-Siglec9 ALPHAscreen SOP 20170721; settings: 10 µM
Trypanosoma cruzi = experiment: Trypanosoma cruzi phosphomannomutase and mannose-1-phosphate guanylyltransferase assay; format: functional; settings: 10 µM
[5] = molecular target: T2, Arginase-2, mitochondrial (Homo sapiens) (UniProt P78540); experiment: in vitro enzyme assay to detect the production of urea directly proportional to the activity of Arginase II; format: functional; settings: 33.3 µM; further: in the data most compounds retested in dose-response had high values
T2 sequence (whole entry): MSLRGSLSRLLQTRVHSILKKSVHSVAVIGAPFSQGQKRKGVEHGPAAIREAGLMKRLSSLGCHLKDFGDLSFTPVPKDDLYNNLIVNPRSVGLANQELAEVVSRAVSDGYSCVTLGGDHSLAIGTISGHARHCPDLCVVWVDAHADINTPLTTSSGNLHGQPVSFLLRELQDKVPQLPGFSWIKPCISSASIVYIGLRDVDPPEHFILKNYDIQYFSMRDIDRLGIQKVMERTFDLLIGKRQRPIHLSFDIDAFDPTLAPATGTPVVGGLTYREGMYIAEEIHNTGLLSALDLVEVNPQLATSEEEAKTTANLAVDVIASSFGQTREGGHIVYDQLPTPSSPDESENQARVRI

[6] = molecular target: T3, Proteasome subunit beta (Trypanosoma cruzi) (UniProt O96673); experiment: Trypanosoma cruzi proteasome chymotrypsin-like activity (TcProtChymo) assay.; further: in the data most compounds retested in dose-response had high values; format: functional; settings: 9.37 µM
T3 sequence (whole entry): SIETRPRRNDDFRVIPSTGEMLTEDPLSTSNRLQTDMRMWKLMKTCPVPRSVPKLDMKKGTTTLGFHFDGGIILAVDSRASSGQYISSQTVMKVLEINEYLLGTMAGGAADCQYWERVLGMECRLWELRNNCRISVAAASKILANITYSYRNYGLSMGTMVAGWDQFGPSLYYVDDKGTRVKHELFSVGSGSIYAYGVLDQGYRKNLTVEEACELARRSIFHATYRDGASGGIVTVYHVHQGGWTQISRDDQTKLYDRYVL

Homo sapiens = species: Homo sapiens; experiment: To identify inhibition of the IFN signalling (Jak-Stat) pathway via expression of an eGFP reporter gene under the control of an IFN-stimulated response element (ISRE) containing MxA promoter.; format: functional; settings: 30 µM
[7] = molecular target: T4, Tyrosyl-tRNA synthetase, putative (Trypanosoma cruzi (strain CL Brener)) (UniProt Q4DSP6); experiment: Trypanosoma cruzi tyrosyl tRNA synthetase (TcYRS) _High Tyrosine SOP; format: functional; settings: 30 µM; further: in the data most compounds retested in dose-response had high values
T4 sequence (whole entry): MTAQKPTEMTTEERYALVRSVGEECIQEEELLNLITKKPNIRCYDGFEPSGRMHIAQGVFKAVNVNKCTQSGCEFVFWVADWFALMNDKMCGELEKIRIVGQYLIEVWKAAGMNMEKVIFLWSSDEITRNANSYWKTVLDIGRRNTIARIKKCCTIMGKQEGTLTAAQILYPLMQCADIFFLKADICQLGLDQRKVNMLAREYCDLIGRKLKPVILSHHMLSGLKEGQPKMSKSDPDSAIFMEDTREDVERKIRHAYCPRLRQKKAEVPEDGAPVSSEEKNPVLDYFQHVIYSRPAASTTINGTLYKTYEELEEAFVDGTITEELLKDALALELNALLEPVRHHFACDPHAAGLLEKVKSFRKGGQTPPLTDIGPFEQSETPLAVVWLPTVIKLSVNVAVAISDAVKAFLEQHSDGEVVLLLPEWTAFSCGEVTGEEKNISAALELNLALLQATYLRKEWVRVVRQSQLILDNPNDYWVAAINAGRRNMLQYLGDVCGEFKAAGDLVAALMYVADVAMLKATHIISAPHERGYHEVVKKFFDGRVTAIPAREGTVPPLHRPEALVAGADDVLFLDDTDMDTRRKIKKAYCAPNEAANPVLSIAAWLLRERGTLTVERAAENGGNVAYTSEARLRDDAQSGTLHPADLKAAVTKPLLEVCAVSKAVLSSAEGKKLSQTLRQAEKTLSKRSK

[8] = molecular target: T4, Tyrosyl-tRNA synthetase, putative (Trypanosoma cruzi (strain CL Brener)); experiment: Trypanosoma cruzi tyrosyl tRNA synthetase (TcYRS) SOP; format: functional; settings: 30 µM
[9] = molecular target: Chromo domain-containing protein 1 (Saccharomyces cerevisiae (strain ATCC 204508 / S288c) (Baker's yeast)) (UniProt P32657); experiment: ScCHD-1 Enzyme Inhibition Assay; format: functional; settings: 30 µM; further: in the data most compounds retested in dose-response had high values
Chain of Chromo domain-containing protein 1 (Saccharomyces cerevisiae (strain ATCC 204508 / S288c) (Baker's yeast)) (P32657 whole entry, the tested form may be a part): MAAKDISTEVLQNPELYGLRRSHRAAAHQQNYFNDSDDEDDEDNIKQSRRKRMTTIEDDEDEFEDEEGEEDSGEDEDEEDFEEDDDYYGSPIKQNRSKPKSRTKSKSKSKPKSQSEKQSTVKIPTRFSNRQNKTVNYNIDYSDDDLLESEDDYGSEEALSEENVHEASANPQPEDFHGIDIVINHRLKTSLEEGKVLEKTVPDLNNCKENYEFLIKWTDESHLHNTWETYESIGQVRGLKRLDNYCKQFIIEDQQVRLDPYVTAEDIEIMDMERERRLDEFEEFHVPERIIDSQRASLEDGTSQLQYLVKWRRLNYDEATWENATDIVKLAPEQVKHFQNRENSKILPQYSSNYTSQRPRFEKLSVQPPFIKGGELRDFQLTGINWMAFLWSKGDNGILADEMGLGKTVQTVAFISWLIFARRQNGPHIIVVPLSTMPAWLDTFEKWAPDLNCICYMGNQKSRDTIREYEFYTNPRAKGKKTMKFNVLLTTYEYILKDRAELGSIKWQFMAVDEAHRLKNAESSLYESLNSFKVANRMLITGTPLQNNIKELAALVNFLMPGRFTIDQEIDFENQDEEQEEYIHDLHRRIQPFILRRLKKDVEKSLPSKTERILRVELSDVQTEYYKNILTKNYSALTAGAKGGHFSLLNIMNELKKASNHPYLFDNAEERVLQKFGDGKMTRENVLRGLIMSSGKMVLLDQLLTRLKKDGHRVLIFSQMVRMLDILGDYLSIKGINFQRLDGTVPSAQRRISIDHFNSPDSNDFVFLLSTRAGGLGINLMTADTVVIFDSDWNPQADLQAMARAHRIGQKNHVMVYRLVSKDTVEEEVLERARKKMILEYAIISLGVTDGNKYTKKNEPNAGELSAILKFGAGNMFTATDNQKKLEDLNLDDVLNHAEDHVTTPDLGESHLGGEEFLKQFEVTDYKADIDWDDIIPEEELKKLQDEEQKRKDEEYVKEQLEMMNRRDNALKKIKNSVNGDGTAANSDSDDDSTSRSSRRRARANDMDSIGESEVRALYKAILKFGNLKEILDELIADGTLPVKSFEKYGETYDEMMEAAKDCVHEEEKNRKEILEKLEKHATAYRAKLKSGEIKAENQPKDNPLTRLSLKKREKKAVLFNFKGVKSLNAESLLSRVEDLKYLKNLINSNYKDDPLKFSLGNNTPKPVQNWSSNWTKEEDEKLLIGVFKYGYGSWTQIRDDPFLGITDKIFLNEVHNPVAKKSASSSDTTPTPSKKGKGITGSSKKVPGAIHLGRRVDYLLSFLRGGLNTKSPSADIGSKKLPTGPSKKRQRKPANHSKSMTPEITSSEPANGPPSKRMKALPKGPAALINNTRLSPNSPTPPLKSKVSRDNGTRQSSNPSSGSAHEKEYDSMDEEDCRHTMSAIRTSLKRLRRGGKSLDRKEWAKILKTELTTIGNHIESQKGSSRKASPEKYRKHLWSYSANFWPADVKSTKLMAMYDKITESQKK

Chain of Sialic acid-binding Ig-like lectin 9 (Homo sapiens) (Q9Y336 whole entry): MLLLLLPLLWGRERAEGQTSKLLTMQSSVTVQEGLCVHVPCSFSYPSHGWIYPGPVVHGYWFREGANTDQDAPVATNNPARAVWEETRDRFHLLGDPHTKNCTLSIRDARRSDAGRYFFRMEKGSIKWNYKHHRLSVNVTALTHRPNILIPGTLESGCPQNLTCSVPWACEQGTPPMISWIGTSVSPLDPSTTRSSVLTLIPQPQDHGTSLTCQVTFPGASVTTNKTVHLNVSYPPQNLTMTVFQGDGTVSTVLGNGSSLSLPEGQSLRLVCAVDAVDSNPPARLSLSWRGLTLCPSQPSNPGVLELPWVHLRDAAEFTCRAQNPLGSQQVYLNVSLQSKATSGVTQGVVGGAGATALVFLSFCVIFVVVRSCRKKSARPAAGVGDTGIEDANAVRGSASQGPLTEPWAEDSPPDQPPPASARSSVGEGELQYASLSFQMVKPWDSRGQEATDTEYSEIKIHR
Chain of Protein translocase subunit SecA (Escherichia coli (strain K12)) (P10408 whole entry): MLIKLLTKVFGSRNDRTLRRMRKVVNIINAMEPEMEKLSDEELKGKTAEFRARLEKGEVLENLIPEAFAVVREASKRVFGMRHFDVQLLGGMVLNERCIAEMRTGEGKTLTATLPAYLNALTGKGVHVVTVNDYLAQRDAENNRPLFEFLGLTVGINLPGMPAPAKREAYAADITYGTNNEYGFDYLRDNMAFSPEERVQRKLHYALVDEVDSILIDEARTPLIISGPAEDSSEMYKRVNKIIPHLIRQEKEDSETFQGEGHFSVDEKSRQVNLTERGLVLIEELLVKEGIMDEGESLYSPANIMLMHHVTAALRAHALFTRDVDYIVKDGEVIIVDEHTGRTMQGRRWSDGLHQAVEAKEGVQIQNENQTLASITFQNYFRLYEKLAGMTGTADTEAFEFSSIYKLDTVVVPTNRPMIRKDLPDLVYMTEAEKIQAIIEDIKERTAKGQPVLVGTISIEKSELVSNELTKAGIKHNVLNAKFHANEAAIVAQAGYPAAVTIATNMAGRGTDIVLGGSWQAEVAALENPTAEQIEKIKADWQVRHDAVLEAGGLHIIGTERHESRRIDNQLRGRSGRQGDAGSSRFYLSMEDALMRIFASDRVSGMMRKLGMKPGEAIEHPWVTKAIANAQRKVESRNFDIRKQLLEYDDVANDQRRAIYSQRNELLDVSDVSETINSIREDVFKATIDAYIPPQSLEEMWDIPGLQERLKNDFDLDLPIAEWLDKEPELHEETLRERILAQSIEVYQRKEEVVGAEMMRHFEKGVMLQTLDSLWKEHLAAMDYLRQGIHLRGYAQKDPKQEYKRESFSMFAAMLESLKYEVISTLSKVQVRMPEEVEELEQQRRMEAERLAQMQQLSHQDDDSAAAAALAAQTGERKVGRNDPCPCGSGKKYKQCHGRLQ

Compound | Percent Effect [1] [%] | Percent Effect [2] [%] | Percent Effect [3] [%] | Percent Effect [4] [%] | Percent Effect (Trypanosoma cruzi) [%] | Percent Effect [5] [%] | Percent Effect [6] [%] | Percent Effect (Homo sapiens) [%] | Percent Effect [7] [%] | Percent Effect [8] [%] | Percent Effect [9] [%]
CC(C)NC(=O)CS(=O)(=O)Cc1cc(Cl)c2c(c1)OCCO2 | -2.36 | 20.2 | -6.59 | -0.915 | -0.283 | -1.52 | 0.737 | 13.3 | 7.39 | 24.1 | -5.39
Cc1cc(N(C)C)nc(C2(C)CCCN2C(=O)c2cnccn2)n1 (stereo not given) | -2.86 | 8 | 5.28 | -5.27 | 7.48 | 2.1 | 11.4 | -1.62 | 1.06 | 8.97 | -2.81
O=C(CCc1cc2n(n1)CCCN(C(=O)c1ccccn1)C2)NC1CC1 | -2.88 | 4.17 | -1.28 | 15.3 | 4.76 | 21.2 | 7.89 | -15.2 | 4.21 | 5.13 | -4.34
CC(C)COCC(NC(=O)c1cc[nH]n1)c1ccco1 (stereo not given) | -5.65 | 24.3 | -9.5 | 15.5 | 1.79 | -13.6 | 5.59 | 19.5 | 4.43 | 18.5 | -12.3
Cn1cc(N2CC3(CCN(Cc4cccs4)CC3)OCC2=O)cn1 | -0.959 | -2.74 | -1.55 | 15.7 | 2.38 | 3.19 | 3.68 | 2.59 | -14.6 | 8.64 | -2.76
CCc1nc2n(n1)CC(NCc1ccnc(-c3ccccc3)n1)CC2 (stereo not given) | -0.451 | 0 | -2.11 | 2.45 | 6.26 | 3.6 | -4.32 | -20.9 | 3.45 | 6.17 | 0.195
CC(C)c1nnc2n1CCN(C(=O)CN1Cc3ccccc3C1=O)C2 | -6.1 | 2.63 | -4.36 | 2.22 | 6.2 | -0.383 | 4.34 | 6.89 | 9.31 | 17.1 | -12.6
CC(=O)c1cn(CCC(=O)N[C@H](C(=O)O)C(C)C)c2ccccc12 | -1.16 | 12 | 3.61 | -0.198 | -2.95 | -9.68 | 11.7 | 8.13 | 7.41 | 15.4 | -3.85
CC(C)c1nn(C)c(N(C)C)c1CNCCC(=O)NC1CCCC1 | -6.71 | 21.1 | -15.3 | 3.05 | 10.4 | 1.08 | 13.4 | -19.1 | 7.39 | 23.5 | -6.05
O=C(CN1CCCC(O)C1)NC(=O)NCc1cccs1 (stereo not given) | -3.76 | 13.2 | 7.52 | -8.38 | -5.16 | -3.55 | 11.8 | 15.4 | 3.19 | 7.79 | -1.85
Cc1occc1C(=O)N1CCCC2(CCN(CCN3CCCC3)C2=O)C1 (stereo not given) | -3.31 | -2.6 | -1.22 | 14.5 | 6.79 | -12.4 | 7.82 | -2.84 | -11.8 | -11.1 | -0.372
CCCc1nc(CN2CCCC(Cn3cncn3)C2)no1 (stereo not given) | -6.43 | -1.27 | 0.957 | -0.585 | 0.718 | 0.215 | 2.06 | 4.36 | 5.21 | 15.2 | -25.2
Cc1cc(NC(=O)CCc2ccsc2)n(C)n1 | -8.05 | 4.17 | -4.38 | -1.11 | -3.98 | 3.97 | 17.7 | -3.97 | 1.05 | 7.69 | -4.62
O=C(CCCOc1ccc(F)cc1)N1CCCC(n2cccn2)C1 (stereo not given) | -2.63 | 13 | 4.56 | 2.38 | -3.82 | 2.74 | 6.71 | 15.8 | 2.86 | 11.8 | -14.5
CC(C)c1nc(C(=O)NCCn2ccnc2)nn1-c1cccc(F)c1 | -6 | 15.8 | -4.38 | -4.66 | -3.46 | -6.47 | 1.1 | -1.8 | 1.48 | 6.17 | -5.42
Nc1nc(CN2CCOC(Cn3cncn3)C2)nc2ccccc12 (stereo not given) | -2.89 | 0 | 2.62 | -2.89 | -1.02 | 0.924 | -7.18 | 0.0129 | 1.98 | 3.66 | 6.29
c1cnc(NCc2noc3c2CN(C2CCOCC2)CC3)nc1 | -4.67 | 18.7 | -2.09 | -2.32 | 3.86 | -46.8 | 15.7 | -2.62 | 7.29 | 22.5 | -7.21
Cc1nn(CC(C)C)c(N(C)C)c1CNCc1cccc2c1OCO2 | 3.79 | 13.5 | -13.1 | -3.94 | -8.02 | -12 | 16.9 | 13.9 | 7.39 | 11.1 | -4.83
COc1cccc(CCNC(=O)CN2CCCC2c2noc(C)n2)c1 (stereo not given) | -2.79 | 8.11 | 1.21 | -0.359 | -5.48 | 7.21 | 2.51 | 20.8 | 7.92 | 11 | -1.21
CCCNC(=O)CSc1nnc2[nH]c(=O)cc(CC)n12 | -1.19 | 19.2 | -3.66 | 6.46 | 1.37 | -1.36 | 15.4 | 10.2 | 7.53 | 17.5 | -7.28
Cc1csc(N2CCN(C(=O)CCc3ccccn3)CC2)n1 | -1.62 | 13.5 | -16 | 7.95 | 3.87 | -12.8 | 10.8 | 6.58 | 10.3 | 25.9 | -12.7
CC(C)(O)C1CCN(C(=O)Nc2nc(-c3ccccc3)ns2)CC1 | -2.39 | 2.7 | -2.64 | 7.48 | 2.25 | 18.6 | 18.8 | 55.5 | 1.07 | 3.7 | -3.52
O=C(NCCCn1nc2ccccn2c1=O)NC1CCC(O)CC1 (stereo not given) | -2.16 | 2.74 | 9.76 | 3.96 | -8.62 | 0.455 | 22.5 | 9.28 | 0 | 2.5 | -4.68
CNC(=O)c1cc2c(nc1NC(C)C)CCN(C(=O)NC(C)C)CC2 | -2.44 | 0 | -4.24 | -6.22 | -2.64 | -0.744 | -2.83 | -8.82 | 6.45 | 6.17 | -0.531
Cc1oncc1C(=O)N1CCC2(C1)CN(c1cccnc1)C(=O)CN2C (stereo not given) | -3.58 | 10.7 | -0.768 | -0.716 | 4.05 | -53.6 | 4.27 | -6.85 | 2.08 | 5 | -5.61
